p97 inhibitor – blocks human p97 ATPase activity | actives 0.42% (n = 220,000) | recombinant p97 ATPase, Kinase-Glo ATP luminescence, 3 h | AID 1481 | P55072 | inhibition, % at 8 µM; in the data active means inhibition above about 15%;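 further: 0% = DMSO vehicle and 100% = wells lacking enzyme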
DTT redox prof – compounds producing H2O2 with reducing agent – biochemical, NIH compound library profiling, artefact control for MLSCN library redox annotation, primary screen; actives 0.03% (n = 200,000); AID 878; activation, % at 10 µM; DTT-dependent redox cycling H2O2, phenol red/HRP absorbance; 100% = 100 µM peroxide control, 0% = buffer;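 active means activation of at least 50% relative to the plate's high and low controls in the primary single-dose screen; inactive means activation below 50%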;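 further: compound incubated with DTT at 0.8 mM final as the reducing agent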
PERK inhibitor – inhibitors of human PERK kinase; CHO PERK-DD fusion, SEAP luminescence translation reporter; actives 0.17% (n = 220,000); inhibition, % at 5.6 µM; AID 1416;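 active means inhibition above the mean inhibition of all tested compounds plus 3 SD, set separately per screening campaign, cut at about 2.9% in these data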;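 further: PERK kinase domain activated by AP20187 dimerizer at 100 nM; 0% = DMSO with dimerizer and 100% = rapamycin at 8.4 µM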
Target sequence (Q9NZJ5 whole entry, looked up, the tested form may be a part): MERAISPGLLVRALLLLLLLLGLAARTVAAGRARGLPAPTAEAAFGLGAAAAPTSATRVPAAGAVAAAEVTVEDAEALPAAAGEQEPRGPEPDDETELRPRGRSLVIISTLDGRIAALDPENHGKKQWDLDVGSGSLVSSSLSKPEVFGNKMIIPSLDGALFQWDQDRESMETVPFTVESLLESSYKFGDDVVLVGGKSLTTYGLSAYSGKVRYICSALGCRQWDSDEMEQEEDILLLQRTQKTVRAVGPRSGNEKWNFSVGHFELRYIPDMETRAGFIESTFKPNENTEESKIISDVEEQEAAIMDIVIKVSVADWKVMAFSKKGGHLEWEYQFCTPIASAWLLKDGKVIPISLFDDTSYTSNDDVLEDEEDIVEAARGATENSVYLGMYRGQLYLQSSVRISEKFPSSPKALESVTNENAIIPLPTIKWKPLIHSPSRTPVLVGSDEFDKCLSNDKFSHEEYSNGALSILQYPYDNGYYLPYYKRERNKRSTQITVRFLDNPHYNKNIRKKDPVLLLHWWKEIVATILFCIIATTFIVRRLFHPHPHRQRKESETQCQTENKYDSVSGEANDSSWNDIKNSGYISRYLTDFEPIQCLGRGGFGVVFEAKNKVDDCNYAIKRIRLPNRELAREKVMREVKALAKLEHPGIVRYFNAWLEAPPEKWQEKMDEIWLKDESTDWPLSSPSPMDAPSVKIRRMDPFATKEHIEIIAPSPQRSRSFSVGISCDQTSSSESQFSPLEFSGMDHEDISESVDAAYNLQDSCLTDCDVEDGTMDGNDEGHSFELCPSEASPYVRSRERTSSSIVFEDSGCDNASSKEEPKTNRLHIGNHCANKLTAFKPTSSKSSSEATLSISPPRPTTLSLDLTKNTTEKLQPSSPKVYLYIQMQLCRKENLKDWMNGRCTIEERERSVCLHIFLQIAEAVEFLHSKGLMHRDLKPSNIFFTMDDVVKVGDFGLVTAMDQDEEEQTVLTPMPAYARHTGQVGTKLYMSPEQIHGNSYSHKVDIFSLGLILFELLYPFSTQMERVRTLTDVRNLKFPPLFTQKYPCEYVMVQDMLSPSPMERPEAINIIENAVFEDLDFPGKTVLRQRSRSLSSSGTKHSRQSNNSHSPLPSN
SUMO HTRF inh – inhibitors of human SUMOylation (UBC9). HTRF SUMOylation assay, SAE1/SAE2 + UBC9, in vitro. AID 2006. actives 0.36% (n = 290,000). inhibition, % at 35 µM. P63279; in the data active means inhibition above about 50%, passing the limit was not always enough
DTT redox conf – redox cycling H2O2 generation, confirmed | shares compounds with DTT redox prof | DTT-dependent redox cycling H2O2, phenol red-HRP absorbance | EC50, µM | actives 40% (n = 60) | AID 1234;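 active means EC50 under a set limit for hydrogen peroxide production with the reducing agent DTT present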
p97 confirm – confirmation of human p97 ATPase inhibitors; AID 1517; inhibition, % at 8 µM; shares compounds with p97 inhibitor; actives 44% (n = 760); recombinant p97 ATPase, Kinase-Glo ATP luminescence;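 active means percent inhibition of p97 ATPase above a set limit, the primary screen's mean plus 3 SD, cut at about 15% in these data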;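 further: 0% = DMSO wells and 100% = wells lacking p97 protein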
Active calls of the source: *; nt = no result given. Most compounds without a hit are left out; they make up all but 0.69% or so of the library.

SMILES	p97 inhibitor	DTT redox prof	PERK inhibitor	SUMO HTRF inh	others
C/C(=N/Nc1ccc(C(=O)O)cc1)c1ccc(O)c(O)c1O	3.4	104.7*	1.2	11.6	DTT redox conf=>50
COc1ccc(NS(=O)(=O)c2ccc3c(c2)NC(=O)CCS3)cc1Cl	nt	nt	nt	13.4
CCCC(=O)NC(c1ccc(C(C)C)cc1)c1ccc2cccnc2c1O (stereo not given)	nt	nt	nt	-36.6
COc1ccc(-c2csc(N)n2)cc1	5.2	0.7	0.2	-0.2
CC[n+]1c(/C=C/N(C)c2ccccc2)oc2ccc(Cl)cc21	-0.3	-0.3	0.4	-1.9
CCC(C)[C@@H](C(=O)NCC1CCC(C(=O)O)CC1)n1nnc2ccccc2c1=O (stereo not given in full)	1.1	0.1	2.9*	-4.2
C=CCN(CC=C)C(=S)Nc1ccc2nsnc2c1	18.4*	1.6	-0.2	87.2	p97 confirm=4.3
C/C(=N\NC(=O)C(=O)Nc1cccc(Cl)c1C)c1ccncc1	7.4	0.0	0.5	-9.3
COC(=O)c1ccc(C(=O)OC)c(NC(=O)C2CCCO2)c1 (stereo not given)	nt	nt	nt	12.2
COC1=C(c2ccccc2)C(=O)c2ccccc2C1=O	3.6	-0.1	0.7	-10.0
O=C(CC1C(=O)NCCN1C/C=C/c1ccccc1)NCCCC1CCCC1 (stereo not given)	-7.7	2.4	-0.6	-21.1
N#C/C(=C(/O)CCl)c1nc2ccccc2[nH]1	38.0*	-0.5	1.2	-3.3	p97 confirm=29.7*
Cc1cc(C)c2cc(C#N)c(NCCOC(=O)c3ccccc3C)nc2c1	4.6	1.7	3.2*	13.3
O=C(CNC(=O)c1ccc(Cl)cc1)N/N=C/c1cccnc1	2.4	nt	1.6	3.8
Cc1ccc(NC(=O)CN2C(=O)N/C(=C/c3cccn3-c3ccc(C(=O)O)cc3)C2=O)cc1	17.1*	-0.2	0.4	nt	p97 confirm=31.6*
CCC(C)NC(=O)c1cn(CC)c2ccc(S(=O)(=O)N3CCCCCC3)cc2c1=O (stereo not given)	nt	nt	nt	-13.6
CC(=O)Nc1ccc2nc3ccccc3nc2c1	4.9	nt	0.1	92.4*
Oc1nc(Nc2cccc(Cl)c2)sc1/C=C1\C=Nc2ccccc21	8.1	0.4	0.6	-2.5
CC(=O)C(C(C)=O)C1(O)C(=O)c2ccccc2C1=O	7.5	87.9*	3.0*	94.4*	DTT redox conf=>50
CCOC(=O)C1=C(C)OC2(O)c3ccccc3C(=O)C12O (stereo not given)	16.9*	nt	0.5	94.0*	p97 confirm=27.3*
O=C1C(=O)c2ccc(-c3ccccc3)cc2-c2ccccc21	13.3	315.0*	1.7	96.6*	DTT redox conf=0.91*
Cc1cc(=O)[nH]c(SCC(=O)Nc2ccc(Cl)cn2)n1	0.7	0.1	0.2	11.5
Cc1oc2c(c1C(=O)c1ccccc1)C(=O)C(=O)c1ccccc1-2	31.3*	373.5*	-0.2	93.1*	DTT redox conf=>50;p97 confirm=28.8*
Cc1cc(Br)ccc1SCC(=O)OC/C(O)=C(\C#N)c1nc2ccccc2[nH]1	6.6	nt	1.1	48.4
CCOC(=O)N1CCN(c2cc(NCCC(=O)O)c3c4c(onc24)-c2ccccc2C3=O)CC1	4.9	141.1*	-0.7	-55.5	DTT redox conf=>50
SMILES	p97 inhibitor	DTT redox prof	PERK inhibitor	SUMO HTRF inh	others
Oc1ccc(-c2onc(C(F)(F)F)c2-c2cscn2)c(O)c1	-6.8	429.9*	-1.1	-9.2	DTT redox conf=>50
O=C(CCl)Nc1cn(-c2ccccc2)nc1-c1ccccc1	14.6*	-1.3	-0.5	-11.2
Cc1[nH]nc(Nc2ccc(C(C)C)cc2)c1[N+](=O)[O-]	3.2	nt	-0.1	12.3
Cc1cc(C)c(S(=O)(=O)Nc2cc(SCC(=O)O)c(O)c3ccccc23)cc1C	7.2	119.5*	1.4	72.3	DTT redox conf=>50
Clc1ccc(-n2cccc2CN2CCc3c([nH]c4ccccc34)C2c2ccccn2)nc1 (stereo not given)	6.3	-1.4	1.7	31.5
O=C(O)CN1C(=O)/C(=C\c2cc(Br)ccc2OCc2ccccc2Cl)SC1=S	nt	nt	nt	-10.6
Cc1cccc(N(C(=O)c2csnn2)C(C(=O)NC2CCCCC2)c2ccncc2)c1 (stereo not given)	nt	nt	nt	-2.4
O=Nc1c(-c2cccc([N+](=O)[O-])c2)nc2ncccn12	8.4	nt	1.7	-5.3
Cc1ccc(NC2=C/C(=N\S(=O)(=O)c3cccs3)c3ccccc3C2=O)c(C)c1	9.0	323.1*	-1.7	18.5	DTT redox conf=18.4*
O=C(NCc1ccco1)c1cnn2c(C(F)(F)F)cc(-c3ccccc3)nc12	1.4	-1.9	0.0	5.3
CCOC(=O)C(CC)(CC)C(=O)/C=C/c1ccc(Br)cc1	2.8	1.7	3.2*	20.0
COc1ccccc1NS(=O)(=O)c1cccc(C(=O)N/N=C/c2ccc(C)o2)c1	-0.2	0.7	0.5	0.1
COc1ccc(NC(=O)CCSc2nnc(C)s2)cc1	1.0	0.0	0.3	4.3
O=C(Cc1ccc([N+](=O)[O-])cc1)Nc1ccc2c(c1)CCC2	nt	nt	nt	13.4
Cc1c(N(C)C(=O)COc2ccc3ccccc3c2)c(=O)n(-c2ccccc2)n1C	nt	nt	nt	11.5
CN(Cc1ccon1)C(=O)CC1C(=O)NCCN1CC1CCCCC1 (stereo not given)	-1.2	-0.9	0.1	6.3
COc1ccc(NC(=O)CCC(=O)Nc2nnc(C3CCCCC3)s2)c(OC)c1	nt	nt	nt	6.4
CC(NC(=O)COC(=O)c1ccc([N+](=O)[O-])s1)c1ccccc1 (stereo not given)	5.9	113.7*	1.3	-4.8	DTT redox conf=>50
O=C(NN=C1CCCC1)c1n[nH]c2c1CCCC2	-4.9	68.0*	0.2	0.4	DTT redox conf=>50
COC1=C(N)C(=O)c2nc(-c3nc(C(=O)O)c(C)c(-c4ccc(OC)c(OC)c4O)c3N)ccc2C1=O	4.2	132.2*	2.0	-2.8	DTT redox conf=1.48*
CCOc1cc2c(cc1/C=C/C(=O)O)OC(C)C2 (stereo not given)	5.8	nt	2.1	47.1
Cc1cc(=O)n(-c2ccc(C(=O)O)cc2)[nH]1	14.3	-0.8	0.8	42.4
C=CCNCC(O)COc1ccc(C(C)=O)cc1OC (stereo not given)	18.1*	nt	1.2	5.3	p97 confirm=10.3
COc1ccc(-c2nn(-c3ccccc3)cc2C(=O)O)cc1	1.8	-0.1	3.2*	16.7
O=C(O)CCC(=O)N1N=C(c2c(-c3ccccc3)c3cc(Cl)ccc3[nH]c2=O)CC1c1ccco1 (stereo not given)	-2.2	-0.2	0.2	24.8
SMILES	p97 inhibitor	DTT redox prof	PERK inhibitor	SUMO HTRF inh	others
O=C1C=C(NCCN2CCOCC2)C(=O)c2cnccc21	12.5	176.0*	0.8	84.2*	DTT redox conf=>50
CNC(=O)/C(C#N)=C/c1cn(CC(=O)NCc2ccco2)c2ccccc12	2.3	0.4	0.8	8.6
CC1(C)CC(=O)C=C(N2CCNCC2)C1	4.3	72.9*	1.6	-6.6	DTT redox conf=>50
O=C(N/N=C/c1ccc(O)cc1O)C(=O)N/N=C/c1ccc(O)cc1O	nt	nt	nt	95.4*
N#C/C(=C(\O)Cc1ccccc1)c1nc2ccccc2[nH]1	-5.3	0.0	-1.0	31.6
COc1cccc(Oc2cncnc2-c2ccc(OC)cc2O)c1	-5.4	59.7*	-0.8	-22.6	DTT redox conf=>50
O=C(Nc1nnc(-c2ccc(F)cc2)s1)Nc1ccccc1F	4.4	nt	0.8	34.3
